This is an account of results in PubChem BioAssay (NCI).

Where “and” joins values, the source holds several entries; their conditions need not be identical. Identical values can stand only once. The panel holds about 83,000 compounds, 20% with a hit somewhere; the sample as a whole holds those more often.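 Plates (96-well) were seeded with cells, treated with compound at one concentration, and incubated for 48 hours before percent growth was determined.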 Calls of active or inactive are those of the source. How the source made its calls: active means growth percent below 10; inactive means the rest.

Holding throughout (test): NCI-60 one-dose screen, 48 h (100 = growth as untreated, 0 = no growth, -100 = all killed)
Common to all, as to settings: 10 µM unless noted

The test system of assay [1] is SK-MEL-2 melanoma.
Assay [2] has as its system EKVX NSCLC.
For assay [3], the system named is UO-31 renal.
Assay [4] concerns TK-10 renal.
The test system of assay [5] is ACHN renal.
Assay [6] concerns CAKI-1 renal.
Assay [7] deals with A498 renal.
Assay [8] deals with HL-60(TB) leukemia.
Assay [9] deals with CCRF-CEM leukemia.
Assay [10] deals with SN12C renal.

Regarding `CCOC(=O)P(=O)(OCC)OCC`, the growth in assay [1] was 113% (inactive); in assay [2], 124% (inactive); in assay [3], 92.3% (inactive); in assay [4] it was 107% (inactive); in [5] it was 105% (inactive); in [6] it was 119% (inactive). The growth in [7] was 102% (inactive); in assay [8], 113% (inactive); in assay [9] it was 118% (inactive).

As to `NC(=O)c1c(Br)c(Br)c(Br)c(Br)c1C(=O)O` (tested in a mixture with another compound), the growth in assay [1] was 101% (inactive) and 113% (inactive); in [2], 108% (inactive) and 99.9% (inactive); in assay [3] it was 72.4% (inactive) and 51.5% (inactive); in assay [4], 122% (inactive) and 123% (inactive); in [5], 92.7% (inactive) and 101% (inactive); in [6] it was 92.8% (inactive) and 97.5% (inactive). For the same compound, the growth in assay [7] is 113% (inactive); in assay [8] it was 85% (inactive) and 68.2% (inactive); in [9], 35.5% (inactive) and 79.4% (inactive).

For the compound `CC[C@H](C)[C@H]1O[C@]2(C=C[C@@H]1C)C[C@@H]1C[C@@H](C/C=C(\C)[C@@H](O[C@H]3C[C@H](OC)[C@@H](O[C@H]4C[C@H](OC)[C@@H](NC)[C@H](C)O4)[C@H](C)O3)[C@@H](C)/C=C/C=C3\CO[C@@H]4[C@H](O)C(C)=C[C@@H](C(=O)O1)[C@]34O)O2`, the growth is -54.5% (active) in assay [1]; -40.9% (active) in assay [2]; -47.5% (active) in [10]; -63.2% (active) in assay [3]; -33.9% (active) in [5]; 18.7% (inactive) in assay [6]. The growth is -7.23% (active) in [7], -59.8% (active) in assay [8] and -43% (active) in assay [9].

For the compound `O=P1(N(CCCl)CCCl)NCCCO1` (stereo not drawn), the growth in assay [1] was 114% (inactive); in assay [2], 101% (inactive); in assay [10], 95.4% (inactive); in [3], 90.3% (inactive); in [5], 103% (inactive); in assay [6], 99.8% (inactive). The growth in assay [7] was 115% (inactive); in assay [9], 95.6% (inactive).

As for `COc1ccc(/C=C(/C)[N+](=O)[O-])cc1OC`, the growth is 8.73% (active) and 0.617% (active) in assay [1]; 65.6% (inactive) and 84.6% (inactive) in assay [2]; -63.9% (active) and -93.1% (active) in assay [3]; -49.9% (active) and 70.4% (inactive) in assay [4]; -1.7% (active) and -73% (active) in assay [5]; -6.27% (active) and -71.9% (active) in assay [6]. Besides, the growth is 112% (inactive) and 97.9% (inactive) in [7]; -14.7% (active) and -26% (active) in assay [8]; 0.7% (active) and 20.8% (inactive) in assay [9].

With `C[C@]12CC[C@H]3[C@@H](CC=C4c5nc(-c6ccc(Br)cc6)sc5CC[C@@]43C)[C@@H]1CC[C@@H]2O`, the growth in assay [1] was 101% (inactive); in [2] it was 109% (inactive); in [3], 95.6% (inactive); in assay [4] it was 110% (inactive); in [5] it was 93.4% (inactive); in assay [6], 85.4% (inactive). In addition, the results for the growth in assay [7], in assay [8] and in assay [9] were 107% (inactive), 94.3% (inactive) and 96.1% (inactive), respectively.

Regarding `CC[C@@H](C)C(=O)O[C@H]1[C@H](O)[C@H]2[C@@H](CN3C[C@@H](C)CC[C@H]3[C@@]2(C)O)[C@@H]2C[C@]34O[C@]5(O)[C@@H](OC(=O)[C@@](C)(O)CC)CC[C@@]3(C)[C@@H]5[C@@H](OC(C)=O)[C@@H](OC(C)=O)[C@H]4[C@@]21O`, the growth in assay [1] is 103% (inactive); in assay [2], 93.7% (inactive); in assay [10] it was 97.1% (inactive); in assay [3], 82.1% (inactive); in [5] it was 101% (inactive); in assay [6] it was 100% (inactive). The growth in [7] was 102% (inactive); in assay [8], 92.4% (inactive); in assay [9] it was 99.9% (inactive).

For `C[C@]12CCc3sc(Nc4ccc(OC(F)(F)F)cc4)nc3C1=CC[C@@H]1[C@@H]2CC[C@]2(C)C(=O)CC[C@@H]12`, the growth in [1] is 61.8% (inactive); in assay [2] it was 78.4% (inactive); in [3], 54.3% (inactive); in assay [4] it was 98.2% (inactive); in assay [5], 71.6% (inactive); in [6] it was 60.4% (inactive). For the same compound, the growth in [7] is 75% (inactive); in [8], 44% (inactive); in assay [9] it was 5.05% (active).

On to `O=C1CN2CCC1CC2`, for which the growth in assay [1] is 101% (inactive); in [2] it was 109% (inactive); in assay [3], 84.6% (inactive); in assay [4] it was 106% (inactive); in assay [6], 103% (inactive); in [7] it was 72.2% (inactive). For the same compound, in assay [8], the growth is 94% (inactive).

Take `COCC1OC2OC3C(COC)OC(OC4C(COC)OC(OC5C(COC)OC(OC6C(COC)OC(OC7C(COC)OC(OC8C(COC)OC(OC1C(O)C2O)C(O)C8O)C(O)C7O)C(O)C6O)C(O)C5O)C(O)C4O)C(O)C3O` (stereo not drawn) (tested in a mixture with another compound): the growth in assay [1] is 65.7% (inactive); in assay [10] it was 97.6% (inactive); in assay [3], 97.3% (inactive); in assay [4], 146% (inactive); in assay [5], 107% (inactive); in [6], 102% (inactive). The figures for the growth in assay [7] and in assay [8] were 111% (inactive) and 132% (inactive), respectively.

`C[N+]12CCC34C5=CC(=O)C(=O)C=C5[N+]5(C)C(=O)CC6OCC=C(C1)C(CC32)C6C45` (stereo not drawn): the growth in assay [1] was 120% (inactive); in assay [10], 105% (inactive); in assay [3] it was 96.7% (inactive); in assay [4], 116% (inactive); in [5], 101% (inactive); in assay [6], 116% (inactive). The growth in assay [7] was 126% (inactive); in [8], 84.2% (inactive); in [9], 102% (inactive).

Take `CC[C@H](C)[C@H](NC(=O)C12CC(NC)(C1)C2)C(=O)N(C)[C@H](C[C@@H](OC(C)=O)c1nc(C(=O)N[C@@H](Cc2ccccc2)C[C@H](C)C(=O)OC)cs1)C(C)C`: the growth in assay [1] is 36.7% (inactive); in assay [10], 47.2% (inactive); in assay [3] it was 40.7% (inactive); in [4] it was 48.5% (inactive); in [5], 33.9% (inactive); in assay [6] it was 91.2% (inactive). Moreover, the growth is -0.0952% (active) in assay [7], -32.5% (active) in [8] and 1.27% (active) in [9].

Consider `O=S(OO)c1cc(Cl)c(O)c(Cl)c1` (stereo not drawn), for which the growth in [1] is 110% (inactive); in assay [10], 101% (inactive); in assay [3], 84.2% (inactive); in assay [4], 100% (inactive); in [5], 100% (inactive); in assay [6], 91.3% (inactive). In addition, the growth was 82.5% (inactive) in [7], 103% (inactive) in assay [8] and 91% (inactive) in assay [9].
